# Laboratory results taken from the supplement of paper PMC9262897, “Low-cost anti-mycobacterial drug discovery using engineered E. coli” (Nature Communications, 2022).
# Structures can show the parent of a compound that is named as a salt. ± gives the standard deviation of the averaged measurements.
# Test system: E. coli TESEC Alr+ wild-type control
# Test: growth (OD600 after 10 h); higher = more growth (less inhibition)
# Settings: compound 0.1 mM; raw OD600 reference: median of DMSO wells 0.49, cell-free background 0.052
# Protocol: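 TESEC Mtb Alr E. coli (ΔaraC ΔtolC ΔentC Δalr ΔdadX, arabinose-inducible Mtb Alr) or the Alr+ wild-type control strain, grown in defined M9-fructose medium without D-alanine in 96-well plates with Prestwick library compounds at 0.1 mM and 1% DMSO. Low Alr induction is 0.1 µM arabinose and high induction is 10 mM arabinose.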
row,SMILES,growth
1,CN/C(=N\CCSCc1nc[nH]c1C)NC#N [Cimetidine],0.545 ± 0.0056
2,CN(CCCCCCCCCCN(C)C(=O)Oc1cccc([N+](C)(C)C)c1)C(=O)Oc1cccc([N+](C)(C)C)c1 [Demecarium bromide],0.051 ± 0.00093
3,CCCOc1ccc(C(=O)OCCN(CC)CC)cc1N [Proparacaine hydrochloride],0.469 ± 0.043
4,COc1ccc2c(c1)N(C[C@H](C)CN(C)C)c1ccccc1S2 [Methotrimeprazine maleat salt],0.477 ± 0.023
5,O=c1[nH]c(=O)n([C@H]2C[C@H](O)[C@@H](CO)O2)cc1C(F)(F)F [Trifluridine],0.476 ± 0.016
6,CC12CC3CC(C)(C1)CC(N)(C3)C2 [Memantine Hydrochloride],0.503 ± 0.12
7,CCCNC(C)C(=O)Nc1ccccc1C (stereo not given) [Prilocaine hydrochloride],0.493 ± 0.068
8,C[C@H](N[C@@H](CCc1ccccc1)C(=O)O)C(=O)N1CCC[C@H]1C(=O)O [Enalaprilat dihydrate],0.638 ± 0.025
9,N=C(N)NCCN1CCCCCCC1 [Guanethidine sulfate],0.468 ± 0.04
10,CCc1cc(C(N)=S)ccn1 [Ethionamide],0.583 ± 0.11
11,Clc1cc(Cl)c(OCC#CI)cc1Cl [Haloprogin],0.195 ± 0.037
12,Cc1cnc(NC(=O)C2=C(O)c3ccccc3S(=O)(=O)N2C)s1 [Meloxicam],0.461 ± 0.023
13,CC(=O)O[C@]1(C(C)=O)CC[C@H]2[C@@H]3C=C(C)C4=CC(=O)CC[C@]4(C)[C@H]3CC[C@@]21C [Megestrol acetate],0.212 ± 0.22
14,C=C1c2c(Cl)ccc(O)c2C(O)=C2C(=O)[C@]3(O)C(O)=C(C(N)=O)C(=O)[C@@H](N(C)C)[C@@H]3[C@@H](O)[C@H]12.O=C(O)c1cc(S(=O)(=O)O)ccc1O [Meclocycline sulfosalicylate],0.05223 ± 0.00012
15,NC[C@@H]1O[C@H](O[C@H]2[C@@H](O)[C@H](O[C@@H]3[C@@H](O)[C@H](N)C[C@H](N)[C@H]3O[C@H]3O[C@H](CO)[C@@H](O)[C@H](O)[C@H]3N)O[C@@H]2CO)[C@H](N)[C@@H](O)[C@@H]1O [Paromomycin sulfate],0.535 ± 0.089
16,CC(=O)OCC(=O)[C@@]12N=C(C)O[C@@H]1C[C@H]1[C@@H]3CCC4=CC(=O)C=C[C@]4(C)[C@H]3[C@@H](O)C[C@@]12C [Deflazacort],0.48 ± 0.068
17,CC(C(=O)O)c1ccc2c(c1)Cc1cccnc1O2 (stereo not given) [Pranoprofen],0.4398 ± 0.0017
18,"CCN(CC)CCOc1ccc(C(=C(Cl)c2ccccc2)c2ccccc2)cc1 [Clomiphene citrate (Z,E)]",0.0537 ± 0.00085
19,Oc1c(I)cc(Cl)c2cccnc12 [Clioquinol],0.0685 ± 0.0091
20,CCOC(=O)[N-]c1c[n+](N2CCOCC2)no1 [Molsidomine],0.562 ± 0.037

row,SMILES,growth
1,Cc1cccc(C)c1NC(=O)C1CCCCN1C (stereo not given) [Mepivacaine hydrochloride],0.46 ± 0.038
2,COc1ccc2[nH]c([S+]([O-])Cc3ncc(C)c(OC)c3C)nc2c1 (stereo not given) [Omeprazole],0.409 ± 0.01
3,Cc1cccc(CN2CCN(C(c3ccccc3)c3ccc(Cl)cc3)CC2)c1 (stereo not given) [Meclozine dihydrochloride],0.427 ± 0.021
4,NC(=O)NC1NC(=O)NC1=O (stereo not given) [Allantoin],0.438 ± 0.049
5,Cc1ccc(C(=O)c2ccc(CC(=O)O)n2C)cc1 [Tolmetin sodium salt dihydrate],0.518 ± 0.05
6,N=C(N)NS(=O)(=O)c1ccc(N)cc1 [Sulfaguanidine],0.431 ± 0.022
7,CC[N+](C)(C)c1cccc(O)c1 [Edrophonium chloride],0.437 ± 0.029
8,CCN(CC)CCNC(=O)c1cc(Cl)c(N)cc1OC [Metoclopramide monohydrochloride],0.633 ± 0.05
9,CC(=O)CCCCn1c(=O)c2c(ncn2C)n(C)c1=O [Pentoxifylline],0.489 ± 0.096
10,CN(C)CCOC(c1ccccc1)c1ccccc1 [Diphenhydramine hydrochloride],0.495 ± 0.051
11,C=CCSCC1Nc2cc(Cl)c(S(N)(=O)=O)cc2S(=O)(=O)N1 (stereo not given) [Althiazide],0.444 ± 0.049
12,O=C1NCCN1CCN1CCC(c2cn(-c3ccc(F)cc3)c3ccc(Cl)cc23)CC1 [Sertindole],0.0474 ± 0.001
13,NNC(=O)c1ccncc1 [Isoniazid],0.458 ± 0.054
14,CC(C)CC(=O)N[C@H](C(=O)N[C@H](C(=O)N[C@@H](CC(C)C)[C@@H](O)CC(=O)N[C@@H](C)C(=O)N[C@@H](CC(C)C)[C@@H](O)CC(=O)O)C(C)C)C(C)C [Pepstatin A],0.468 ± 0.053
15,CC[N+](CC)(CC(=O)Nc1c(C)cccc1C)Cc1ccccc1 [Denatonium benzoate],0.439 ± 0.016
16,CC(=O)Oc1cc(C(C)C)c(OCCN(C)C)cc1C [Moxisylyte hydrochoride],0.533 ± 0.029
17,N=C(N)N/N=C/c1c(Cl)cccc1Cl [Guanabenz acetate],0.453 ± 0.026
18,CC(C(=O)O)c1ccc(C(=O)c2ccccc2)s1 (stereo not given) [Tiaprofenic acid],0.502 ± 0.059
19,N=C(N)c1ccc(OCCCCCOc2ccc(C(=N)N)cc2)cc1 [Pentamidine isethionate],0.194 ± 0.068
20,Cc1ccc2c(c1)c1c3n2CCNC3CCC1 (stereo not given) [Pirlindole mesylate],0.485 ± 0.052
